Compound activity (PubChem)
Anthrax LF inh2: inhibitors of Bacillus anthracis lethal factor protease; inhibition, % at 10 µM; hit rate 0.12% among 360,000; multiplex microsphere protease cleavage assay, LF; AID 588501; P15917; also: plate controls were buffer without enzyme for full effect and enzyme alone for no effect
Target sequence (P15917 whole entry, looked up): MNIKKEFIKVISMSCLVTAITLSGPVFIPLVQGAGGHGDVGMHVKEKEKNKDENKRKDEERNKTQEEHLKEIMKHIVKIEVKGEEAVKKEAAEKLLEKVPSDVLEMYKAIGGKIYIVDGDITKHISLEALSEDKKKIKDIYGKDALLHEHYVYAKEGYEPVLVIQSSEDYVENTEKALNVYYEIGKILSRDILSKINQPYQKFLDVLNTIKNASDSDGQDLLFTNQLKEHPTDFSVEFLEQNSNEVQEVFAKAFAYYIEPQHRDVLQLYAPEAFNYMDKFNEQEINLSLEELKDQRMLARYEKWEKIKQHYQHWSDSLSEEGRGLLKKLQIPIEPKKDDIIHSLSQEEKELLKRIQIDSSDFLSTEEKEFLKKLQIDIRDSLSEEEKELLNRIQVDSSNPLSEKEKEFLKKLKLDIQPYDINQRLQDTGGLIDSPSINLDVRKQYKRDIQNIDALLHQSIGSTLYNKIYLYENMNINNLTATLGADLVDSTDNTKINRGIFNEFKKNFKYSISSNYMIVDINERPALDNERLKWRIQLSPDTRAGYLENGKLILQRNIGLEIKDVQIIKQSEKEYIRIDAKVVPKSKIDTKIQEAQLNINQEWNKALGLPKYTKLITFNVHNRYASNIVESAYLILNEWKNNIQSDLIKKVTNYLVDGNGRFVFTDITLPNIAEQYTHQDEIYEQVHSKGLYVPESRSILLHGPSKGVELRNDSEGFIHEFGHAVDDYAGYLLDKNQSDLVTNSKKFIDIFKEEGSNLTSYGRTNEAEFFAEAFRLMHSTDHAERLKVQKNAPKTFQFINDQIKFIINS
BoNT A protease: inhibitors of Botulinum neurotoxin A light chain protease. multiplex microsphere protease substrate cleavage, flow cytometry. inhibition, % at 10 µM. hit rate 0.17% among 360,000. AID 588499; also: plate controls were buffer without enzyme for full effect and enzyme alone for no effect
Autofluor counter: counter-screen for toxin protease inhibitors: compound fluorescence | compound autofluorescence counterscreen, microsphere flow cytometry; active compounds read high | fluorescence intensity (test concentration not listed) | hit rate 3.1% among 360,000; in the data active = fluorescence intensity above about 16000; inconclusive = no clear call, values can overlap the other calls
BJeLR viability: kills HRASV12-expressing BJeLR cells; inhibition, % (no concentration beside the values); hit rate 0.17% among 300,000; BJeLR (HRASV12) viability, CellTiter-Glo ATP luminescence, 48 h; AID 1554; in the data active = inhibition above about 50%; inconclusive = no clear call, values can overlap the other calls
BH1578 lux ind: quorum light induction in luxS cqsA deficient V. cholerae; V. cholerae BH1578 lux reporter, luminescence, 6 h; activation, % at 18.7 µM; hit rate 0.16% among 350,000; AID 588436; in the data active = activation mostly above about 9.7%, no sharp cut-off; inconclusive = no clear call, values can overlap the other calls; inactive = mostly below about 3.7%
BoNT-F LC inh: blocks Botulinum neurotoxin F light chain protease; Multiplex microsphere protease cleavage assay, flow cytometry; inhibition, % at 10 µM; hit rate 0.22% among 360,000; in the data active = inhibition above about 35%, passing the limit was not always enough; inconclusive = no clear call, values can overlap the other calls; also: plate controls were buffer without enzyme for full effect and enzyme alone for no effect
BoNT-A LC CP1: blocks botulinum neurotoxin A light chain protease | shares compounds with BoNT-F LC inh | multiplex microsphere protease assay, flow cytometry | inhibition, % at 10 µM | hit rate 3% among 720 | AID 602139; in the data active = inhibition above about 32%
BoNTF LC inh 1: blocks botulinum neurotoxin F light chain protease | shares compounds with BoNT-F LC inh | multiplex microsphere protease cleavage assay, flow cytometry | inhibition, % at 10 µM | 720 tested, under 10 active | AID 602140; call rule not given here
Anthrax LF CP1: inhibitors of Bacillus anthracis lethal factor protease. 720 tested, under 10 active. multiplex microsphere protease cleavage assay, LF. inhibition, % at 10 µM. shares compounds with BoNT-F LC inh; call rule not given here
* marks the source's active call; other numbers are inactive results; i = inactive; ? = inconclusive; . = no result shown. A selection: hits, their analogues and other compounds. The true share with any hit is near 3.7%. Rule as the data show it, unless noted: active = inhibition above about 30%; inconclusive = no clear call, values can overlap the other calls; inactive = below that.

SMILES	Anthrax LF inh2	BoNT A protease	Autofluor counter	BJeLR viability	BH1578 lux ind	BoNT-F LC inh	BoNT-A LC CP1	BoNTF LC inh 1	Anthrax LF CP1
COCCCNC(=O)Cn1nc(-c2cccc(OC)c2)ccc1=O	0	-5	3520	5	-1	?	.	.	.
Nc1ccccc1NC1CCCCC1	15	74*	2264	.	0	-30	17	-16	15
COC(=O)C[C@@H]1C[C@H]2c3cc(N(C)C)ccc3O[C@H]2[C@H](CO)O1	-7	0	3682	.	0	-2	.	.	.
Cc1ccc(C)c2[nH]c(=O)c(C(c3nnnn3C3CCCC3)N3CCOCC3)cc12 (configuration not stated)	-1	-3	25756*	4	i	-4	0	-1	-1
COc1ccc(CC(=O)NCc2ccc3c(c2)cc(C)n3C)cc1	-15	91*	1840	5	i	-53	1	-5	-3
CCOC(=O)CCCCC(=O)c1[nH]c(=O)[nH]c1CSc1nc(C)cc(=O)[nH]1	4	8	6552	8	0	47*	1	4	-2
CCCS(=O)(=O)NCc1ccc2c(c1)cc(C)n2C	3	69*	?	-3	i	-41	1	-14	-2
Cc1cccc(CNC(=O)c2sc(=O)n(Cc3c(C)cccc3C)c2C)c1	-8	-1	4040	.	i	-7	.	.	.
NS(=O)(=O)c1cccc(NC(=O)CC(NC(=O)c2ccccc2Cl)c2ccccc2)c1 (configuration not stated)	9	-2	3427	5	i	35*	1	-4	-1
C=CCn1c(O)c(N=NC(=S)Nc2ccccc2F)c2ccccc21	-1	8	4227	6	0	-7	.	.	.
COc1ccc(CNC(=O)Nc2nnc([C@@H]3C[C@H](O)[C@@H](CO)O3)s2)cc1	0	0	3856	.	1	1	.	.	.
O=C(Nc1ccccc1O)c1cccc(S(=O)(=O)Nc2ccccc2O)c1	4	0	6544	2	-1	-9	-2	-21	-2
Cc1ccc(-n2ncc3c(=O)n(-c4cccc(C)c4)c(=O)[nH]c32)cc1	4	0	3353	.	i	-2	.	.	.
CCC(=O)Nc1ccc(C(=O)NNC(=O)CCCCC(=O)NNC(=O)c2ccc(NC(=O)CC)cc2)cc1	-3	0	2882	.	-1	-2	.	.	.
COc1ccc(NCc2nnc(SCC(=O)c3ccc(C)cc3)o2)cc1	-4	0	4313	-3	2	5	.	.	.
CC(=O)c1cnn(-c2c(Cl)cc(Cl)cc2Cl)c1C	6	0	2937	5	1	38*	-2	-2	-4
O=C(COc1ccccc1)NCc1n[nH]c(=S)n1-c1ccccc1	1	7	4390	7	0	47*	1	0	0
Cc1c(NC(=O)c2ccccc2N(C)S(=O)(=O)c2ccccc2)c(=O)n(-c2ccccc2)n1C	-25	44*	6019	0	-2	48*	1	3	-1
COc1cc(OC)c(OC)cc1/C=C/C(=O)OCC(=O)Nc1c(C)n(C)n(-c2ccccc2)c1=O	0	1	4851	.	i	-2	.	.	.
CCn1cc(CNC(=O)c2c(-c3c(Cl)cccc3Cl)noc2C)c(C)n1	2	4	2081	-3	0	35*	-1	-6	-2
Clc1ccc2c(SCC3CO3)c3ccccc3nc2c1 (configuration not stated)	-2	1	3852	.	i	3	.	.	.
OC[C@@H]1CN(Cc2cccs2)C[C@H](n2cnc3c(NCc4ccncc4)ncnc32)O1	-5	0	4053	.	-1	0	.	.	.
CSc1nc(Oc2ccc(F)cc2F)cc(C(F)(F)F)n1	3	1	3385	-3	i	41*	0	-8	-3
COc1ccccc1C(=O)Nc1ccc(S(=O)(=O)N2CCc3ccccc32)cc1	-5	-1	4678	-1	i	-15	.	.	.
CCNc1nc(NCC)n2c(SCC(=O)Nc3ccc(C)c(C)c3)nnc2n1	1	16	?	-2	i	37*	-1	-3	0
c1ccc2c(c1)Sc1cnccc1N2CC1CO1 (configuration not stated)	-1	1	3919	.	3	-6	.	.	.
